# In PubChem BioAssay (NCATS):
# Records with an inconclusive call do not appear. Active and inactive are the calls of the source. Unless noted, calls come from the whole dose curve.
# Key:
# [1] = biological target: Lysosomal acid glucosylceramidase (Homo sapiens) (UniProt P04062); assay: Glucocerebrosidase-p2 (AID 348; in the data active = potency below about 10 µM; note: potency is the fitted concentration of half-maximal effect); conditions: purified GBA, blue fluorogenic substrate, 40 min
# Summary of the method: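 Normal human glucocerebrosidase (0.2 nM) with blue fluorogenic substrate (80 uM final) in citrate/phosphate pH 5.9 with 10mM sodium taurocholate, 0.01% tween-20; 40 min RT, NaOH/glycine stop; fluorescence Ex 365/Em 440; AC50 from a titration from 0.6 nM upwards.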
# [2] = biological target: Cytochrome P450 1A2 (Homo sapiens) (UniProt P05177); assay: p450-cyp1a2 (AID 410); note: potency is the fitted concentration of half-maximal effect;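 for activity change, negative = inhibition: -100% = full effect of reference inhibitor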
# Summary of the method: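 Luminescent demethylation readout: Luciferin-ME (100uM, equal to Km) turned over by 20nM CYP1A2 for 60 min at room temperature after NADPH regeneration addition, following 10 min compound preincubation. Normalization used 57 uM furafylline as full inhibition.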
# [3] = biological target: Glucocorticoid receptor (Homo sapiens) (UniProt P04150); assay: GR-EFC Redistribution (AID 451); conditions: CHO-K1 GR-EFC translocation, beta-gal luminescence, 2 h; note: potency is the fitted concentration of half-maximal effect
# Summary of the method: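 CHO-K1 cells stably expressing nuclear-localized β-gal enzyme acceptor and GR fused C-terminally to the enzyme donor fragment; ligand-driven nuclear translocation restores β-gal by complementation. Compounds titrated up to 46 uM final, 2 h at 37 °C; luminescence read.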
# [4] = biological target: 3',5'-cyclic-AMP phosphodiesterase 4B (Homo sapiens) (UniProt Q07343); assay: qHTS Assay for Inhibitors of PDE-IV (AID 607; active = well fitted activation curve with a large enough effect in the main read-out, with a control signal flat, not every such curve was filed as active; note: % of control where 0% means no effect)
# Summary of the method: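 Live HEK293 cells with a modified cyclic nucleotide-gated (CNG) channel report intracellular cAMP via membrane-potential dye fluorescence (ex 535/em 590 nm). Endogenous PDE-IV was targeted. Compounds were tested at up to 22.9 uM final; RO 20-1724 100 uM served as control.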
# [5] = qHTS Assay for Lipid Storage Modulators (AID 1519); conditions: Drosophila S3 cells, BODIPY lipid droplet/cell ratio, laser cytometry, cells loaded with oleic acid; for activity change, negative = inhibition: at 57.5 µM (top of the series)
# Summary of the method: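 Cells seeded at 5,000 per well were treated with compounds over a concentration series and loaded with oleic acid (400 uM, as added). Lipid droplet fluorescence (488 nm excitation, 500-530 nm channel) was read by laser-scanning cytometry and normalized to 20 uM Triacsin C.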
# [6] = Primary qHTS for small molecule stabilizers of the endoplasmic reticulum resident proteome: Secreted ER Calcium Modulated Protein (SERCaMP) assay (AID 1508630; active = well fitted curve in the direction sought with a large enough effect; an effect the other way counts as inactive or inconclusive; note: % is set by controls: 0 for no effect and ±100 for the full control effect)
# Summary of the method: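 The SH-SY5Y reporter protocol was run at 3 concentrations up to 38.3 uM (primary) or 11 concentrations (follow-up): 16 h compound, 100 nM thapsigargin for 4 h, then extracellular luciferase luminescence.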
# [7] = biological target: Glucocorticoid receptor (Homo sapiens) (UniProt P04150); assay: GR-GFP Redistribution (AID 450;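 active = compounds whose dose series gives a full or clear partial fitted curve of increased nuclear translocation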; note: potency is the fitted concentration of half-maximal effect); conditions: U2OS GR-GFP nuclear translocation, laser cytometry, 2 h
# [8] = biological target: Mitogen-activated protein kinase 10 (Mus musculus) (UniProt Q61831); assay: JNK3 AlphaScreen Assay (AID 530; active = well fitted curve in either direction with a large enough effect, not every such curve was filed as active;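 note: kinase came from lysate of stimulated human HepG2 cells; signal reports phosphorylation of biotinylated GST-cJun 1-79 at Ser73 with 10 µM ATP; % is set by controls: 0 for no effect and ±100 for the full control effect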)
# Summary of the method: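 Phosphorylation of biotinylated GST-cJun(1-79) at Ser73 is measured by AlphaScreen proximity luminescence. Enzyme is JNK3 in HepG2 lysates activated with interleukin-1beta and tumor necrosis factor alpha; ATP is 10 uM final.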
# [9] = biological target: Cytochrome P450 3A4 (Homo sapiens) (UniProt P08684); assay: qHTS Assay for Activators of Cytochrome P450 3A4 (AID 885; active = well fitted curve in the direction sought with a large enough effect; an effect the other way counts as inactive or inconclusive; note: nearly all actives have a fitted effect of over 65% in size)
# Summary of the method: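 Using 20nM recombinant human CYP3A4 in potassium phosphate (200mM), substrate Luciferin-PPXE at 25uM, luminescent luciferin detection followed a 60-min RT NADPH reaction; data scaled to 57 uM ketoconazole.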
# [10] = NFAT Signaling Pathway (AID 444; active = well fitted curve in either direction with a large enough effect, not every such curve was filed as active;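 note: carbachol stimulus at about its EC50 of 1 µM final; % is set by controls: 0 for no effect and ±100 for the full control effect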); conditions: Jurkat NFAT-bla M1, carbachol, beta-lactamase ratio, 5 h; at 7.69 µM (top of the series) unless noted
# Summary of the method: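 Jurkat cells carrying an NFAT-driven β-lactamase reporter and co-transfected muscarinic M1 receptor were treated with compound plus carbachol (1 uM final, an EC50 level) for 5 h at 37 °C. CCF4 loading followed for 1 h at RT; 460/530 nm ratio gave %activity.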
# [11] = Stat Signaling Pathway (AID 446; active = well fitted curve in either direction with a large enough effect, not every such curve was filed as active;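 note: ME-180 cervical cancer cells given 40 pM IL-6 alongside compound; SIE-controlled beta-lactamase reporter measured as 460/530 nm FRET emission ratio; % is set by controls: 0 for no effect and ±100 for the full control effect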); conditions: ME-180 SIE beta-lactamase reporter, IL-6 stimulated, 5 h; at 7.69 µM (top of the series) unless noted
# Summary of the method: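 Overnight-plated ME-180 cells bearing a STAT Inducible Element beta-lactamase reporter; 5 h co-exposure to compound and 40 pM IL-6; values normalized to 300 pM IL-6 and 125 nM JAK inhibitor controls.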
# [12] = AP1 Signaling Pathway (AID 357; active = well fitted curve in either direction with a large enough effect, not every such curve was filed as active); conditions: ME-180 AP-1-bla reporter, EGF-induced, beta-lactamase ratio, 5 h; at 7.69 µM (top of the series) unless noted
# Summary of the method: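 Modulation of EGF-driven AP-1 transcription was assessed with a beta-lactamase reporter in ME-180 cells. Compound and EC50 EGF were co-incubated 5 hours at 37 °C before 2.5-hour CCF4 loading at room temperature and dual-emission reading.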
# [13] = biological target: Cytochrome P450 3A4 (Homo sapiens) (UniProt P08684); assay: qHTS Assay for Inhibitors and Substrates of Cytochrome P450 3A4 (AID 884; active = well fitted curve in the direction sought with a large enough effect; an effect the other way counts as inactive or inconclusive; note: potency is the fitted concentration of half-maximal effect; nearly all actives have a fitted effect of over 50% in size)
# Summary of the method: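 Luminescent readout of luciferin produced by CYP3A4 (20 nM) dealkylation of Luciferin-PPXE, 25 uM (its KM). NADPH-driven reaction ran 60 min at RT after 10 min compound preincubation; data scaled to 57 uM ketoconazole as 100% inhibition.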
# [14] = qHTS Assay for Identification of Small Molecule Agonists for Hypoxia Response Element Signaling Pathway (AID 914; active = well fitted activation curve with a large enough effect in the signal ratio, with a control signal flat, not every such curve was filed as active; the % refers to the signal ratio; note: % of control where 0% means no effect); conditions: ME-180 (cervical carcinoma) HRE-bla reporter, beta-lactamase ratio, CoCl2, 17 h; activation: stronger effect = higher value
# Summary of the method: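 Compounds in a titration series were added to ME-180 reporter cells alongside an EC50 level of CoCl2. After 17 hours, beta-lactamase activity was read as the 460nm/530nm emission ratio of CCF4, giving AC50 values.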
# [15] = Confirmation and Secondary Assay for Modulators of Hemoglobin Beta Chain Splicing at IVS2 705 locus (AID 930; active = well fitted curve in the direction sought with a large enough effect; an effect the other way counts as inactive or inconclusive;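 note: HeLa cells stably expressing the EGFP-705 splicing reporter; GFP fluorescence per well restored by corrected splicing of the IVS2-705 intron in EGFP; % of control where 0% means no effect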)
# Summary of the method: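 Assay measures total GFP intensity per well in HeLa EGFP-705 cells after 2 days with compound; mis-splicing normally truncates EGFP, so fluorescence indicates corrected splicing.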
# [16] = biological target: Ubiquitin carboxyl-terminal hydrolase 1 (Homo sapiens) (UniProt O94782); assay: Inhibitors of USP1/UAF1: Pilot qHTS (AID 504865; active = well fitted curve in the direction sought with a large enough effect; an effect the other way counts as inactive or inconclusive;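 note: rhodamine fluorescence freed from ubiquitin-rhodamine substrate followed over time; top concentration of the series differs between compounds; % is set by controls: 0 for no effect and ±100 for the full control effect; nearly all actives have a fitted effect of over 35% in size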)
# Summary of the method: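 In 50mM HEPES pH 7.8 containing 0.5mM EDTA, 1mM TCEP, 0.1 mg/ml BSA and 0.01% Tween-20, 1nM USP1/UAF1 is exposed to compound for 15 min, then Ub-Rho (150nM final) is added and fluorescence is read over time.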
# [17] = biological target: Cytochrome P450 2C19 (Homo sapiens) (UniProt P33261); assay: qHTS Assay for Inhibitors and Substrates of Cytochrome P450 2C19 (AID 899; active = well fitted curve in the direction sought with a large enough effect; an effect the other way counts as inactive or inconclusive; note: potency is the fitted concentration of half-maximal effect; nearly all actives have a fitted effect of over 60% in size)
# Summary of the method: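 In 50mM KPO4, the reaction held 5nM enzyme and KM-level (10uM) Luciferin-H EGE; it ran 60 min at 37C after NADPH regeneration and a 10 min compound preincubation. Luminescence values were scaled to 57uM ketoconazole as complete inhibition.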
# [18] = Confirmation and Secondary Assay for Modulators of Hemoglobin Beta Chain Splicing at IVS2 654 locus (AID 910; active = well fitted curve in the direction sought with a large enough effect; an effect the other way counts as inactive or inconclusive;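 note: per-well total GFP intensity by laser scanning cytometry after 2-day treatment; % of control where 0% means no effect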)
# Summary of the method: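 HeLa cells stably carrying EGFP interrupted by mutant beta-globin IVS2-654 intron (CMV-driven) were treated with compound for 2 days at 37C; corrected splicing was scored as total peak GFP intensity per well (488 nm excitation, 500-520 nm emission).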
# [19] = measured here: cell count channel max response
# [20] = measured here: lipid channel max response
# Sequence of Lysosomal acid glucosylceramidase (Homo sapiens) (P04062 whole entry, looked up): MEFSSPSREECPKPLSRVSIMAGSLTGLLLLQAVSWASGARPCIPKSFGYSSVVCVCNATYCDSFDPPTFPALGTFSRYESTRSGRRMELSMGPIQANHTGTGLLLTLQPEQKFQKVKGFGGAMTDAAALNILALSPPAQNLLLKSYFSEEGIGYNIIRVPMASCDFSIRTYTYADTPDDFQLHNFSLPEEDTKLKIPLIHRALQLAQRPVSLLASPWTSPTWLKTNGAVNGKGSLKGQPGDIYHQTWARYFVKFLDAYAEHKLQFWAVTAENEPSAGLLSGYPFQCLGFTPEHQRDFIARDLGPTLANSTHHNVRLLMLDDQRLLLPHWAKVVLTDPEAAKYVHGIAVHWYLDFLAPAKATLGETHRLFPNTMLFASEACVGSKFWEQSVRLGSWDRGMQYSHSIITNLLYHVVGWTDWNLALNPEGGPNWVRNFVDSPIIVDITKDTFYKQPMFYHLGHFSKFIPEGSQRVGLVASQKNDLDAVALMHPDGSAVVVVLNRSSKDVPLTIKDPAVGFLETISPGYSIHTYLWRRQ
# Sequence of Cytochrome P450 1A2 (Homo sapiens) (P05177 whole entry, looked up): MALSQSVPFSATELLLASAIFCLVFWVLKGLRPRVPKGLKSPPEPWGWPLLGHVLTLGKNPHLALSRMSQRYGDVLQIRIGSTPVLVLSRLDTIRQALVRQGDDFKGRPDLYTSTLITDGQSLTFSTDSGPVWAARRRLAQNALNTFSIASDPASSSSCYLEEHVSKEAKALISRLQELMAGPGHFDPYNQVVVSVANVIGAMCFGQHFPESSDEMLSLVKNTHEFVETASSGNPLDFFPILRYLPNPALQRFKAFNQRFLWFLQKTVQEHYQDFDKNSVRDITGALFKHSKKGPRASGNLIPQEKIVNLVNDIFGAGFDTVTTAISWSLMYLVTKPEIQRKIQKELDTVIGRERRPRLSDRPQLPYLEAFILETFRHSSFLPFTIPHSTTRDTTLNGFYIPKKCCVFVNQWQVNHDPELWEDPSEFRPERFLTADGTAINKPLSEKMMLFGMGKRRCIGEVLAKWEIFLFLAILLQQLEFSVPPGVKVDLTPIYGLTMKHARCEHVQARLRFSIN
# Sequence of Glucocorticoid receptor (Homo sapiens) (P04150 whole entry, looked up, the tested form may be a part): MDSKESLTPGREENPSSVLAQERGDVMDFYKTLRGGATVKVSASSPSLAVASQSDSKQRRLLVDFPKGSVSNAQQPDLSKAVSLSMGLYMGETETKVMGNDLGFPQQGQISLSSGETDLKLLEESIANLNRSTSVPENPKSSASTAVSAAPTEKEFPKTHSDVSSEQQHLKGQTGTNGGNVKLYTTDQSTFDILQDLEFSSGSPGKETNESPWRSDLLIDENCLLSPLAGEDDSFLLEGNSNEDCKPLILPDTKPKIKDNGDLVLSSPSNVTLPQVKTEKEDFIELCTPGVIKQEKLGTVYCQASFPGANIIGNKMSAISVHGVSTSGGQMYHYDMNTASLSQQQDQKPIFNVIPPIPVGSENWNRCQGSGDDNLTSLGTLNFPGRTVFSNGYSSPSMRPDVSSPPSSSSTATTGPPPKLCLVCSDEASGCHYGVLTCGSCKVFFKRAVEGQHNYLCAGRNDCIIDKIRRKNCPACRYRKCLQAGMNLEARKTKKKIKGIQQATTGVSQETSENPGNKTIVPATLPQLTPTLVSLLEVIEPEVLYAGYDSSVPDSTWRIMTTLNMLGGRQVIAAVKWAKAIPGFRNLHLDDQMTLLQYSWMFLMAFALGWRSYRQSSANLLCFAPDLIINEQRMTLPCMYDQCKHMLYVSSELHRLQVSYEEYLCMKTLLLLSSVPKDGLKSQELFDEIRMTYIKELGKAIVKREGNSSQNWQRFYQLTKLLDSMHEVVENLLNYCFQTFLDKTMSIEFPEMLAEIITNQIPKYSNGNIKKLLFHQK
# Sequence of 3',5'-cyclic-AMP phosphodiesterase 4B (Homo sapiens) (Q07343 whole entry, looked up): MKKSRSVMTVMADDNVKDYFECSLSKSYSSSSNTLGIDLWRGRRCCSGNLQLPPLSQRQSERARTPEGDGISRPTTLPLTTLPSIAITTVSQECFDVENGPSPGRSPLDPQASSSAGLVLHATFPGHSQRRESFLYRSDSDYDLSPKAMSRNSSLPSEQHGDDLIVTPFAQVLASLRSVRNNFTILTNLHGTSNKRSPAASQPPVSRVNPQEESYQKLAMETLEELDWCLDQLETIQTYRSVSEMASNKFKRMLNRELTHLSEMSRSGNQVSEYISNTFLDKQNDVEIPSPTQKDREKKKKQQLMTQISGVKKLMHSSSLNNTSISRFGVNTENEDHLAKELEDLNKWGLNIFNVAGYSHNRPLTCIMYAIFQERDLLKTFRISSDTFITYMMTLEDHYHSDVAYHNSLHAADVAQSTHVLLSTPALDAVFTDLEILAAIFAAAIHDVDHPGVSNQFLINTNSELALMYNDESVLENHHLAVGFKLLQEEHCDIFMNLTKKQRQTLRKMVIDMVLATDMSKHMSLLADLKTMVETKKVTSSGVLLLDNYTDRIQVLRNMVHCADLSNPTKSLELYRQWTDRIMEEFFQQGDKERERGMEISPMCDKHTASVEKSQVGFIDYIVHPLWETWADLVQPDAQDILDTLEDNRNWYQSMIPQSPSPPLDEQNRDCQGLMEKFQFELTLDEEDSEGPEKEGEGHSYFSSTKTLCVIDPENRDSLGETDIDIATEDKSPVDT
# Sequence of Cytochrome P450 3A4 (Homo sapiens) (P08684 whole entry, looked up): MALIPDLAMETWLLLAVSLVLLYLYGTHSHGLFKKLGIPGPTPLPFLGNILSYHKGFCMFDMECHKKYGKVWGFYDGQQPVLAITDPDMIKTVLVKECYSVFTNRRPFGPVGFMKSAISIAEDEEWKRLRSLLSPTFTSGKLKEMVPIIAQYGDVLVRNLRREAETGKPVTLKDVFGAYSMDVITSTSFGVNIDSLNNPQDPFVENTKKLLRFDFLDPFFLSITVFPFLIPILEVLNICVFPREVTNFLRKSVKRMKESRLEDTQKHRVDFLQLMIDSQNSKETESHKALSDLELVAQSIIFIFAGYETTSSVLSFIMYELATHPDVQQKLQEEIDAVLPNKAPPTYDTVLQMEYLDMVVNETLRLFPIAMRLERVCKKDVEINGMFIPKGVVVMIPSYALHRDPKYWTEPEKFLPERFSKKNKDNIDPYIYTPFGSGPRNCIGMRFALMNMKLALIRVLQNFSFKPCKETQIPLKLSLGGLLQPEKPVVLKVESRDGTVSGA
# Sequence of Ubiquitin carboxyl-terminal hydrolase 1 (Homo sapiens) (O94782 whole entry, looked up): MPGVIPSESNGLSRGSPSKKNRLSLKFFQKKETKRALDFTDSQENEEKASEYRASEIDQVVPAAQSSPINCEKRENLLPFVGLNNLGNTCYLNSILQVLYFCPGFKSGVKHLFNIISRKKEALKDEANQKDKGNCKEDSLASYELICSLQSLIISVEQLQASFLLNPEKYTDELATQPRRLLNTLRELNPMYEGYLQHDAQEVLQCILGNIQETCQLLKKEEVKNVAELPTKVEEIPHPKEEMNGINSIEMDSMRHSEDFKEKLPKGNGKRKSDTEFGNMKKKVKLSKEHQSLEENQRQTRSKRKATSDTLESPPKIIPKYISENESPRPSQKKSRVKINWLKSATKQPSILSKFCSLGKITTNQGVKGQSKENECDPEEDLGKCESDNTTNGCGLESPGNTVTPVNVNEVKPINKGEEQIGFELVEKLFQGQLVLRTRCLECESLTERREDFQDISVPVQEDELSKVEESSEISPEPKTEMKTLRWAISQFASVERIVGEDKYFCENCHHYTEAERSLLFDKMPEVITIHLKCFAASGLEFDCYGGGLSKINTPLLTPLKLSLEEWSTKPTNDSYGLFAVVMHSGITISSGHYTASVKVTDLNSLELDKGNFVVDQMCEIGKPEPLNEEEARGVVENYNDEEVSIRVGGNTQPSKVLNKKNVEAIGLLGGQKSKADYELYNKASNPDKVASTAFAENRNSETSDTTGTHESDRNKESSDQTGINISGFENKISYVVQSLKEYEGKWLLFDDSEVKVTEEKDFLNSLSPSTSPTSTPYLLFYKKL
# Sequence of Cytochrome P450 2C19 (Homo sapiens) (P33261 whole entry, looked up): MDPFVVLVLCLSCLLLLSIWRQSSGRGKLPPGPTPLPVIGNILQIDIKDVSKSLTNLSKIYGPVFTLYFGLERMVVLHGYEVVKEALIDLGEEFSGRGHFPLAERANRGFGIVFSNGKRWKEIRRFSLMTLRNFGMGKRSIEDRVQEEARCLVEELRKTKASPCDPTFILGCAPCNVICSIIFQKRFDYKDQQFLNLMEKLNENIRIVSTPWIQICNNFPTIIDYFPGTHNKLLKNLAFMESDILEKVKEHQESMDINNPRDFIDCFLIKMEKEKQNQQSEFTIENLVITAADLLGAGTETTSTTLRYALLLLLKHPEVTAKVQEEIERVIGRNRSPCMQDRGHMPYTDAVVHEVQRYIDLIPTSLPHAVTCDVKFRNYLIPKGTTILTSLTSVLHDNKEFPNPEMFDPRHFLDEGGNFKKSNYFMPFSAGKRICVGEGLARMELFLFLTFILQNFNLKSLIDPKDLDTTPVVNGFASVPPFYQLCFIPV
Compound,Potency [1],Potency [2],Potency [3],Potency [4],"activity change, negative = inhibition [5]","max response [5, 19] [%]","max response [5, 20] [%]",outcome [6],Potency [7],Potency [8],Potency [9],"activity change, negative = inhibition [10]","activity, negative = inhibition [11]","activity change, negative = inhibition [12]",Potency [13],activation [14],outcome [15],Potency [16],Potency [17],Potency [18]
O=S(=O)(c1ccccc1)N1CCC[C@@]2(CCN(Cc3cc(C(F)(F)F)cc(C(F)(F)F)c3)C2)C1,> 11.4 µM (inactive),inactive,> 46 µM (inactive),inactive,4.5% (inactive),17.1,25.2,inactive,,,,,,,,,,,,
COc1ccc(-c2nc3cnc(N4CCNCC4)nc3n(C)c2=O)cc1,> 11.4 µM (inactive),12.6 µM (active),> 46 µM (inactive),inactive,4.15% (inactive),15.8,21.9,inactive,> 9.22 µM (inactive),inactive,inactive,,,,,,,,,
O=C(c1csnn1)N1CCC2(CCCN(C(c3ccccc3)c3ccccc3)C2)CC1,> 11.4 µM (inactive),,> 46 µM (inactive),inactive,-2.23% (inactive),-8.01,-8.95,inactive,,inactive,,1.14% (inactive),18.5% (inactive),,,,,,,
CS(=O)(=O)Nc1cccc(-c2nccc(-n3ccnc3)n2)c1,,0.2 µM (active),> 46 µM (inactive),inactive,2.72% (inactive),1.42,5,inactive,> 46 µM (inactive),inactive,inactive,-0.156% (inactive),0.985% (inactive),-9.45% (inactive),1.58 µM (active),-11.9% (inactive),inactive,inactive,,
COc1ccc(NC(=O)N2CC[C@@]3(CCCN(C(C)=O)C3)C2)cc1,> 11.4 µM (inactive),,> 46 µM (inactive),inactive,5.28% (inactive),4.36,12,inactive,,inactive,,13.8% (inactive),6.12% (inactive),,,,,,,
Cn1cccc1C(=O)N1CCC2(CCCN(C(=O)Nc3ccccc3)C2)CC1,> 11.4 µM (inactive),,> 46 µM (inactive),inactive,7.87% (inactive),14.7,28.5,inactive,,,inactive,-22.5% (inactive),4.11% (inactive),,,,,,,
FC(F)(F)c1ccccc1-c1cncnc1Nc1ccccc1,,25.1 µM (active),> 46 µM (inactive),,4.42% (inactive),10.3,16.8,inactive,> 46 µM (inactive),inactive,inactive,9.21% (inactive),7.53% (inactive),-9.67% (inactive),,,inactive,inactive,7.94 µM (active),inactive
